Active and inactive are the calls of the source. How the source made its calls: active means hit-call score of the fitted dose curve at least 0.9, where 1 is the maximum; inactive means score below 0.9.
Assay: Tanguay_ZF_120hpf_BRN: Oregon State University Tanguay Lab 120 Hour Post-fertilization zebrafish Assay for Brain Region Malformation (AID 2284402)
Procedure: Tanguay_ZF_120hpf is a whole embryo, multiplexed endpoint assay using zebrafish larvae exposed for 120 hours post fertilization on a 96-well plate.Tanguay_ZF_120hpf_BRN is one of one assay component(s) measured or calculated from the Tanguay_ZF_120hpf assay. It is designed to make measurements of zebrafish development as detected with brightfield microscopy of developing zebrafish embryos.Data from the assay component Tanguay_ZF_120hpf_BRN was analyzed into 1 assay endpoints. This assay endpoint, Tanguay_ZF_120hpf_BRN, was analyzed in the positive analysis fitting direction relative to DMSO as the negative control and baseline of activity. Using a type of morphology reporter, gain-of-signal activity can be used to understand changes in developmentals as they relate to the whole embryo. To generalize the intended target to other relatable targets, this assay endpoint is annotated to the zebrafish development intended target family, where the subfamily is brain morphogenesis.
Zebrafish husbandry: Tropical 5D wild-type adult zebrafish were housed in at an approximate density of 1000 per 100 gallon tank at the Sinnhuber Aquatic Research Laboratory, Oregon State University, Corvallis, OR. Each tank was kept at standard laboratory conditions of 28C on a 14-h light/10-h dark photoperiod in fish water consisting of reverse osmosis water supplemented with a commercially available salt (Instant Ocean). Spawning funnels were placed into the tanks the night prior, and embryos were collected and staged. To increase bioavailability, the chorion was enzymatically removed using pronase (63.6mg/ml, >/= 3.5U/mg, Sigma-Aldrich: P5147) at 4 hours post fertilization (hpf) using a custom automated dechorionator.Chemical exposures: Six hpf dechorionated embryos were placed 1 embryo per well in a 96-well plate prefilled with 90 ul of EM using automated embryo placement systems (AEPS). Ten microliters of each row of dilution plate 2 was added to 2 exposure plates. The final DMSO concentration used was 0.64% (vol/vol). Thirty-two embryos were also exposed to 5uM trimethyltin chloride (positive control). Plates were sealed to prevent evaporation and foil covered to reduce light exposure and kept in a 28C incubator. Embryos were statically exposed until 120 hpf. At 24 hpf, embryos were assessed for photomotor response using a custom photomotor response analysis tool (PRAT) and for developmental toxicity endpoints (MO24: mortality at 24 hpf, DP: developmental progression, SM: spontaneous movement, and NC: notochord distortion). At 120 hpf, locomotor activity was measured using Viewpoint Zebralab and assessed for 13 endpoints. Zebrafish acquisition and analysis program (ZAAP), a custom program designed to inventory, acquire, and manage zebrafish data, was used to collect developmental endpoints as either present or absent (i.e., binary responses were recorded). If mortality occurred for an embryo (at either 24 or 120 hpf), the non-mortality endpoints were not measured.

| Structure (SMILES) | outcome | AC50 |
| --- | --- | --- |
| NC(=O)C(F)(F)C(F)(F)C(F)(F)F | inactive |  |
| C=CC(=O)OCC(F)(F)C(F)(F)C(F)(F)COC(=O)C=C |  | 4.29 µM (active) |
| O=C(O)C(F)(F)C(F)(F)C(F)(F)C(=O)O | inactive |  |
| OC(O)C(F)(F)C(F)(F)F | inactive |  |
| O=S(=O)(O)CCC(F)(F)C(F)(F)C(F)(F)C(F)(F)C(F)(F)C(F)(F)C(F)(F)C(F)(F)F | inactive |  |
| OCC(O)CC(F)(F)C(F)(F)C(F)(F)C(F)(F)F (configuration not stated) | inactive |  |
| OCCCC(F)(F)C(F)(F)C(F)(F)C(F)(F)C(F)(F)C(F)(F)C(F)(F)C(F)(F)F | inactive |  |
| NC(=O)C(F)(F)C(F)(F)C(F)(F)C(F)F | inactive |  |
| O=C(O)C(F)(F)C(F)(F)C(F)(F)OC(F)(F)F | inactive |  |
| CN(C(=O)C(F)(F)C(F)(F)C(F)(F)F)[Si](C)(C)C | inactive |  |
| NS(=O)(=O)C(F)(F)C(F)(F)C(F)(F)C(F)(F)C(F)(F)C(F)(F)F | inactive |  |
| O=S(=O)(O)CCC(F)(F)C(F)(F)C(F)(F)C(F)(F)F | inactive |  |
| FC(F)(F)C(F)(F)C(F)(F)C(F)(F)C(F)(F)C(F)(F)CC[Si](Cl)(Cl)Cl | inactive |  |
| OCC(O)CC(F)(F)C(F)(F)C(F)(F)C(F)(F)C(F)(F)C(F)(F)C(F)(F)C(F)(F)F (configuration not stated) | inactive |  |
| O=C(O)CCC(F)(F)C(F)(F)C(F)(F)C(F)(F)C(F)(F)C(F)(F)C(F)(F)F | inactive |  |
| NC(=O)C(F)(F)C(F)(F)C(F)(F)C(F)(F)C(F)(F)C(F)(F)C(F)(F)F | inactive |  |
| FC(F)(F)C(F)(F)C(F)(F)C(F)(F)C(F)(F)C(F)(F)C(F)(F)CCI | inactive |  |
| FC(F)(F)C(F)(F)C(F)(F)CC1CO1 (configuration not stated) | inactive |  |
| NC(O)(C(F)(F)F)C(F)(F)F | inactive |  |

| Structure (SMILES) | outcome | AC50 |
| --- | --- | --- |
| O=C(O)C(F)(F)C(F)(F)C(F)(F)OC(F)(C(F)(F)F)C(F)(F)F | inactive |  |
| O=S(=O)(Cl)C(F)(F)C(F)(F)C(F)(F)C(F)(F)C(F)(F)C(F)(F)C(F)(F)C(F)(F)F | inactive |  |
| OCC(F)(F)C(F)(F)C(F)(F)C(F)(F)C(F)(F)C(F)(F)CO | inactive |  |
| C=CC(=O)OCC(F)(F)C(F)(F)C(F)(F)C(F)(F)C(F)(F)C(F)(F)C(F)(F)C(F)F | inactive |  |
| CNS(=O)(=O)C(F)(F)C(F)(F)C(F)(F)C(F)(F)C(F)(F)C(F)(F)C(F)(F)C(F)(F)F | inactive |  |
| OCC(F)(F)C(F)(F)C(F)(F)CO | inactive |  |
| NC(=O)C(F)(F)C(F)(F)C(F)(F)C(F)(F)C(N)=O | inactive |  |
| O=C(F)C1(F)C(F)(F)C(F)(F)C(F)(F)C(F)(F)C1(F)F | inactive |  |
| C=CC(=O)OCCC(F)(F)C(F)(F)C(F)(F)C(F)(F)F | inactive |  |
| OCC(F)(F)C(F)(F)C(F)(F)C(F)(F)C(F)(F)C(F)(F)C(F)(F)C(F)(F)CO | inactive |  |
| COC(F)(C(F)F)C(F)(F)F (configuration not stated) | inactive |  |
| CCN(CCO)S(=O)(=O)C(F)(F)C(F)(F)C(F)(F)C(F)(F)C(F)(F)C(F)(F)C(F)(F)C(F)(F)F | inactive |  |
| C[Si](Cl)(Cl)CCC(F)(F)C(F)(F)C(F)(F)C(F)(F)C(F)(F)C(F)(F)F | inactive |  |
| CO[Si](C)(CCC(F)(F)C(F)(F)C(F)(F)C(F)(F)C(F)(F)C(F)(F)F)OC | inactive |  |
| OCCCCC(F)(F)C(F)(F)C(F)(F)C(F)(F)F | inactive |  |
| O=C(O)CCC(F)(F)C(F)(F)C(F)(F)F | inactive |  |
| CCOC(=O)CC(=O)C(F)(F)C(F)(F)F | inactive |  |
| O=S(=O)(OCC(F)(F)F)C(F)(F)C(F)(F)C(F)(F)C(F)(F)F | inactive |  |
